Measured values from PubChem BioAssay AID652154 (Broad Institute, 2013).
In all, about 360,000 compounds went through this assay and about 4,200 (1.2%) were called active. This is one part of a sample in which actives are shown more often than they occur.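 The calls were made as follows: active = mean replicate inhibition at least 60% with every replicate also reaching 60%; inconclusive = only one of the two criteria is met; inactive = mean below 60% and not all replicates reaching 60%.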

Assay: inhibitors of PAX8-driven TPO luciferase reporter, primary screen, RMG-I cells, single concentration (AID 652154);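 also: luciferase light reporting Pax8 driven TPO promoter activity; plate controls were median of neutral control wells for no effect and mitoxantrone controls for full effect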
Details: SteadyGlo, 24 h, at 12.6 µM, active compounds read high

Row | SMILES | inhibition
1 | C[C@H]1CCCCO[C@@H](CN(C)Cc2ccccc2)[C@@H](C)CN([C@@H](C)CO)C(=O)c2cc(NC(=O)Cc3ccccc3)ccc2O1 | -9.52% (inactive)
2 | NS(=O)(=O)c1ccc(CCNC(=O)CN2C(=O)c3ccccc3S2(=O)=O)cc1 | 0.854% (inactive)
3 | CC1=C(C(=O)OC2CCCCC2)C(c2ccccc2F)NC(=O)N1 (stereo unspecified) | 23.9% (inactive)
4 | COc1ccc(CN2C(=O)C(CC(=O)NCc3cccc4ccccc34)CC(C(=O)N3CCOCC3)=C2C)cc1 (stereo unspecified) | -99.8% (inactive)
5 | COc1ccc2c3c(n(C)c2c1)[C@@H](CO)N(Cc1ccncc1)CC31CN(C(=O)C2CCC2)C1 | 7.29% (inactive)
6 | C[C@H](CO)N1C[C@H](C)[C@@H](CN(C)S(=O)(=O)c2cccc(F)c2)Oc2cc(C#CCN(C)C)ccc2S1(=O)=O | 14.6% (inactive)
7 | COc1cc(SC)ccc1C(=O)Nc1nc(C)cs1 | 72.7% (active)
8 | C[C@H](CO)N1C[C@H](C)[C@H](CN(C)S(=O)(=O)c2ccc(F)cc2)OCCCC[C@H](C)Oc2ccc(NS(=O)(=O)c3ccc(Cl)cc3)cc2C1=O | 87.4% (active)
9 | COc1ccc(N2CCN(S(=O)(=O)c3ccc4c(c3)N(C(C)=O)CCO4)CC2)cc1 | 3.96% (inactive)
10 | Cc1ccc(-c2nc3ccc(Cl)cn3c2Cc2ccccc2)cc1 | -103% (inactive)
11 | CC(=O)N1[C@@H](CO)[C@@H](c2ccccc2)[C@@H]1CN(C)C(=O)CN1CCOCC1 | 12.7% (inactive)
12 | C[C@H]1CN([C@@H](C)CO)C(=O)c2c(c3ccccc3n2C)-c2ccccc2CO[C@@H]1CN(C)Cc1ccc2c(c1)OCCN2C | -18% (inactive)
13 | COc1cc2ccccc2cc1C(=O)Nc1ccccc1C | -95.1% (inactive)
14 | Cc1noc(C)c1NC(=O)Nc1ccc2c(c1)C(=O)N([C@@H](C)CO)C[C@@H](C)[C@@H](CN(C)CC1CCCCC1)O2 | -11.2% (inactive)
15 | O=C(C[C@@H]1CC[C@@H]2[C@H](COC[C@@H](O)CN2Cc2cc(F)cc(F)c2)O1)NCc1cccc(F)c1 | 16% (inactive)
16 | O=C(C[C@@H]1C=C[C@H](NC(=O)Nc2ccccc2F)[C@@H](CO)O1)NCc1ccccc1 | 1.09% (inactive)
17 | C[C@H]1CN([C@@H](C)CO)S(=O)(=O)c2ccc(-c3cccc(C#N)c3)cc2O[C@H]1CN(C)C(=O)c1ccccc1 | 15.6% (inactive)
18 | COc1ccc(NC(=O)N(C)C[C@@H]2OCCCC[C@@H](C)Oc3ccc(NS(=O)(=O)c4ccc(Cl)cc4)cc3C(=O)N([C@H](C)CO)C[C@H]2C)cc1 | 63.7% (active)
19 | O=C(NCCc1ccccc1)c1cccc(NC(=O)c2ccccc2)c1 | -77.4% (inactive)
20 | O=C(CN1CCOCC1)N1CCCCN2[C@H](C1)[C@H](c1ccc(-c3ccccc3F)cc1)[C@@H]2CO | 0.84% (inactive)
21 | CN1CCN(CCCNC(=O)c2ccc(/C=C3\Oc4ccccc4N(Cc4ccc(Cl)cc4)C3=O)cc2)CC1 | 100% (active)
22 | Cc1onc(-c2ccccc2)c1C(=O)N=C(N)c1ccc(Cl)cc1 | 8.52% (inactive)
23 | Cc1noc(C)c1S(=O)(=O)Nc1ccc2c(c1)C(=O)N([C@H](C)CO)C[C@@H](C)[C@@H](CN(C)Cc1ccccc1)OCCCC[C@@H](C)O2 | 15.9% (inactive)
24 | CCCC#Cc1ccc([C@H]2[C@H](CO)N3CCCCN(S(=O)(=O)CC)C[C@@H]23)cc1 | -26.1% (inactive)

Row | SMILES | inhibition
25 | C[C@@H]1CN([C@@H](C)CO)C(=O)c2cc(NC(=O)CCN3CCOCC3)ccc2O[C@H]1CN(C)C(=O)NC1CCCCC1 | -13.4% (inactive)
26 | C[C@@H]1CN([C@H](C)CO)C(=O)c2cc(NC(=O)Nc3ccc4c(c3)OCO4)ccc2O[C@@H](C)CCCCO[C@@H]1CN(C)Cc1ccc2c(c1)OCO2 | 25.2% (inactive)
27 | Cc1noc(C)c1S(=O)(=O)Nc1ccc2c(c1)C(=O)N([C@@H](C)CO)C[C@@H](C)[C@@H](CN(C)Cc1ccccc1)OCCCC[C@H](C)O2 | 27.1% (inactive)
28 | CO[C@@H]1CN(C)C(=O)c2ccc(NC(=O)Nc3c(C)noc3C)cc2OC[C@H](C)N(CC2CC2)C[C@H]1C | 4.7% (inactive)
29 | Cn1ccc(=Nc2ccc(NC(=O)c3ccc(N=c4ccn(C)c5ccc([N+](=O)[O-])cc45)cc3)cc2)cc1 | 79.6% (active)
30 | C[C@@H]1CN([C@H](C)CO)C(=O)c2cc(C#Cc3cccnc3)cnc2O[C@@H]1CN(C)Cc1ccc(F)cc1 | -16.3% (inactive)
31 | C[C@@H]1CN([C@@H](C)CO)S(=O)(=O)c2ccc(C#Cc3ccccc3)cc2O[C@@H]1CN(C)C(=O)Nc1ccccc1 | 3.61% (inactive)
32 | COc1cccc(CNC(=O)C[C@H]2CC[C@@H](NC(=O)C3CCC3)[C@@H](CO)O2)c1 | -6.76% (inactive)
33 | COc1ccnc(Oc2ccccc2)c1-c1ncn[nH]1 | 84.6% (active)
34 | C[C@H]1CN([C@@H](C)CO)C(=O)Cc2cc(NS(=O)(=O)c3cccs3)ccc2O[C@@H]1CN(C)Cc1ccc(Oc2ccccc2)cc1 | -11% (inactive)
35 | OC[C@H]1[C@H](c2ccc(-c3ccccc3F)cc2)[C@H]2CN(Cc3cncnc3)CCCCN21 | 1.13% (inactive)
36 | O=S(=O)(NC1CCCCC1N1CCCCC1)c1ccc(Cl)cc1 (stereo unspecified) | 7.52% (inactive)
37 | CC=Cc1ccc2n(c1=O)C[C@H]1[C@H](CO)[C@@H](C(=O)N3CCCCC3)N(Cc3ccccn3)[C@@H]21 (mixture of isomers) | 0.555% (inactive)
38 | CCN1CCN(CCNC(=O)c2ccc(/C=C3/Sc4ccccc4N(Cc4cccc(C)c4)C3=O)cc2)CC1 | 84.9% (active)
39 | O=c1cc(O)c(-c2cccc(C(F)(F)F)c2)c(Cl)[nH]1 | 4.02% (inactive)
40 | Cc1ccc(-c2cn3cc(C)ccc3n2)cc1 | 91.9% (active)
41 | C[C@H]1CN([C@@H](C)CO)S(=O)(=O)c2ccc(C#Cc3ccccc3F)cc2O[C@@H]1CN(C)C(=O)c1ccc2c(c1)OCO2 | 72.5% (active)
42 | Cn1c(CCN2CCN(c3ccccn3)CC2)nc2cc(NS(=O)(=O)c3ccc(F)cc3)ccc21 | 50.3% (inactive)
43 | COc1ccc(-c2nc3ccc(Br)cn3c2Cc2ccc(C)cc2)cc1OC | -53.2% (inactive)
44 | O=C(C[C@@H]1C=C[C@H](NC(=O)CN2CCOCC2)[C@@H](CO)O1)NC1CCC1 | -5.79% (inactive)
45 | COc1cccc(C(=O)Nc2nc3ccc(S(C)(=O)=O)cc3s2)c1 | 80.8% (active)
46 | CCC1Oc2ccccc2N(CC(=O)NCCCN2CCN(CC)CC2)C1=O (stereo unspecified) | 5.58% (inactive)
47 | COc1ccc(NC(=O)N(C)C[C@H]2Oc3ccc(NC(=O)Cc4cn(C)c5ccccc45)cc3CC(=O)N([C@@H](C)CO)C[C@H]2C)cc1 | 16.5% (inactive)
48 | COc1ccccc1NC(=O)N1CC(=O)N2[C@H](CO)[C@H](c3ccc(C#Cc4ccccc4)cc3)[C@H]2C1 | -18.8% (inactive)

Row | SMILES | inhibition
49 | C[C@@H]1CCCCO[C@H](CN(C)C(=O)C2CCCCC2)[C@@H](C)CN([C@@H](C)CO)C(=O)c2cc(NC(=O)Nc3ccccc3)ccc2O1 | 80.3% (active)
50 | Cc1ccc(S(=O)(=O)Nc2ccc3c(c2)C(=O)N([C@H](C)CO)C[C@H](C)[C@@H](CN(C)Cc2ccccc2)OCCCC[C@H](C)O3)cc1 | -7.59% (inactive)
51 | Cc1ccc(/C=N/NC(=O)COc2ccccc2-c2ccccc2)cc1 | 87.7% (active)
52 | Cc1cc(-c2n[nH]c(=S)n2/N=C/C(Br)=C/c2ccccc2)n[nH]1 | 94% (active)
53 | C[C@@H]1CN([C@H](C)CO)C(=O)c2cc(NC(=O)CCCN(C)C)ccc2O[C@@H](C)CCCCO[C@H]1CN(C)CC1CCCCC1 | -3.49% (inactive)
54 | O=C(CC1CC1)N[C@@H]1C[C@@H]2O[C@H](CO)CC[C@@H]2O[C@@H]1CCc1ccc(C#Cc2ccccc2)cc1 | -44% (inactive)
55 | O=C1OCC2=C1C(c1ccc(Cl)cc1)c1cc3c(cc1O2)OCO3 (stereo unspecified) | 11% (inactive)
56 | O=C(C1CCC1)N1CCCCN2[C@H](CO)[C@H](c3ccc(-c4cccc(F)c4)cc3)[C@@H]2C1 | -30.2% (inactive)
57 | C[C@H](CO)N1C[C@H](C)[C@H](CN(C)Cc2ccc(C(F)(F)F)cc2)OCCCC[C@H](C)Oc2ccc(NS(=O)(=O)c3ccc(Cl)cc3)cc2C1=O | 19.1% (inactive)
58 | C=C1C(=O)OC2C1CCC(C)=CCCC1(C)OC21 (stereo unspecified) | 108% (active)
59 | CN(C)CC(=O)Nc1ccc2c(c1)[C@H]1C[C@@H](CC(=O)NCc3ccccn3)O[C@@H](CO)[C@H]1O2 | -17.3% (inactive)
60 | CN(CC1CCCO1)S(=O)(=O)c1ccc(C(=O)Nc2ccc([N+](=O)[O-])cc2)cc1 (stereo unspecified) | -4.55% (inactive)
61 | C[C@H]1CN([C@@H](C)CO)C(=O)Cc2cc(NS(=O)(=O)c3ccc(F)cc3)ccc2O[C@H]1CN(C)Cc1ccc(C(F)(F)F)cc1 | -55.2% (inactive)
62 | CCC(=O)Nc1ccc2c(c1)nc(CCN1CCN(c3ccccn3)CC1)n2C | -3.44% (inactive)
63 | COc1ccc(-c2cc(C(=O)NCCCN3CCCC3=O)c3ccccc3n2)cc1OC | 2.26% (inactive)
64 | C[C@H](CO)N1C[C@H](C)[C@H](CN(C)Cc2ccc(Oc3ccccc3)cc2)Oc2c(NC(=O)CCCCCC(=O)Nc3ccccc3N)cccc2C1=O | 9.67% (inactive)
65 | CCCNC(=O)C[C@H]1CC[C@H]2[C@@H](COc3ccc(NC(=O)Nc4c(C)noc4C)cc3C(=O)N2C)O1 | -6.6% (inactive)
66 | C[C@@H]1CN([C@H](C)CO)S(=O)(=O)c2ccc(C#CC3CCCC3)cc2O[C@@H]1CN(C)C(=O)Cc1ccncc1 | 90.6% (active)
67 | Cc1ccccc1S(=O)(=O)N1CC[C@H]2[C@H](CO)Nc3ccc(-c4cccc(F)c4)cc3[C@H]21 | -9.62% (inactive)
68 | CC(C)c1cc(N=O)cc(C(C)C)c1O | 1.72% (inactive)
69 | CCCC#Cc1ccc([C@H]2[C@@H](CO)N3CCCCN(S(=O)(=O)CC)C[C@H]23)cc1 | 6.07% (inactive)
70 | Cc1ccccc1S(=O)(=O)N1CC(=O)N2[C@H](CO)[C@H](c3ccc(C#CC4CC4)cc3)[C@@H]2C1 | -7.36% (inactive)
71 | O=C(Nc1ccccc1)N1CCCCN2[C@H](CO)[C@@H](c3ccc(C#Cc4ccccn4)cc3)[C@H]2C1 | 10.2% (inactive)
